Activity calls are given as the source filed them.
Tests used:
[1] = target: Albumin (Bos taurus) (UniProt P02769); assay: bovine serum albumin binders on microarray, profiling panel, artefact control for SMM control protein annotation, biochemical, small-molecule microarray, Alexa647 label, 635/667 nm fluorescence (AID 1118); details: BSA-A647 binding, fluorescence 635 nm, higher = more signal;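 note: score merges 667 nm emission intensity and signal-to-noise per printed compound spot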
[2] = small-molecule microarray binders of probe aXIP, primary screen, biochemical, NeuroSMM set, 635/667 nm fluorescence (AID 1119); details: higher = more signal, called active from +8 up or from −8 down;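 note: probe is the protein aXip251-270 applied at 1 µg/mL to compound-printed slides; binding of probe to printed compounds measured as 667 nm fluorescence plus signal to noise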
[3] = small-molecule binders of probe aNOTCH3, primary screen, biochemical, small-molecule microarray, 635/667 nm fluorescence (AID 1120); details: higher = more signal;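 note: probe is a biotin-tagged antibody raised against NOTCH3 rather than NOTCH3 protein; score merges spot fluorescence near 667 nm with spot signal to noise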
[4] = small-molecule binders of probe aNOTCH2, primary screen, biochemical, small-molecule microarray, 635/667 nm fluorescence (AID 1121); details: higher = more signal;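 note: score merges feature fluorescence read at 667 nm with its signal to noise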
[5] = target: Carbonic anhydrase 2 (Homo sapiens) (UniProt P00918); assay: CAII small-molecule binders, profiling panel, biochemical, small-molecule microarray, Alexa647-labelled CAII (AID 1122); details: CAII-A647 binding fluorescence, higher = more signal
[6] = COS7 lysate on small-molecule microarray, probe aHis, 635 nm (AID 1123); details: COS7 cell lysate, fluorescence, higher = more signal;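 note: z-score combines 667nm fluorescence intensity with signal-to-noise per printed compound spot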
[7] = compound binding in COS7 lysate, probe aLAP1, primary screen, cell lysate, small-molecule microarray (AID 1124); details: probe aLAP1, fluorescence, higher = more signal;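 note: lysate comes from COS7 cells expressing LAP1 and is applied at 0.3 µg/mL; score merges spot fluorescence near 667 nm with signal-to-noise over triplicate slides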
[8] = tested on: Sam68 (KHDRBS1); assay: Sam68 small-molecule binders, primary screen, biochemical, small-molecule microarray, 635 nm fluorescence (AID 1125); details: small-molecule microarray binding, higher = more signal;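 note: score merges 667 nm channel intensity with signal to noise over triplicate slides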
[9] = tested on: Chordin-like protein 2 (CHRDL2); assay: CHRDL2 small-molecule binders, primary screen, biochemical, small-molecule microarray, 635 nm fluorescence (AID 1126); details: small-molecule microarray binding, fluorescence 635 nm; higher = more signal;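 note: printed compound slides probed with Chrdl2 protein at 4 µg/mL for 1 h at 4 C; score merges 667 nm emission intensity with signal to noise over three replicate slides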
[10] = target: Concanavalin-A (Canavalia ensiformis) (UniProt P02866); assay: ConA small-molecule binders, primary screen, artefact control for SMM control protein annotation, biochemical, small-molecule microarray, Alexa647 label, 635 nm (AID 1127); details: ConA-A647 binding fluorescence, higher = more signal;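 note: z combines 667 nm emission intensity with signal-to-noise across three replicate slides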
Concanavalin-A (Canavalia ensiformis), sequence (P02866 whole entry, looked up): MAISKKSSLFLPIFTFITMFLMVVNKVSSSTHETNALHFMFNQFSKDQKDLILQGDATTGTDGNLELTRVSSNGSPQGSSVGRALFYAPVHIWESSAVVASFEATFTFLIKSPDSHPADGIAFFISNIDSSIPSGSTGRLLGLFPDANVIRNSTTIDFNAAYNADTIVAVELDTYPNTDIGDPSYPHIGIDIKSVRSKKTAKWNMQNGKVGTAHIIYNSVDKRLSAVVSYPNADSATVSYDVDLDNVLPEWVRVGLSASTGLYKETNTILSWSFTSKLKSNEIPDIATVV

Albumin (Bos taurus), sequence (P02769 whole entry, looked up): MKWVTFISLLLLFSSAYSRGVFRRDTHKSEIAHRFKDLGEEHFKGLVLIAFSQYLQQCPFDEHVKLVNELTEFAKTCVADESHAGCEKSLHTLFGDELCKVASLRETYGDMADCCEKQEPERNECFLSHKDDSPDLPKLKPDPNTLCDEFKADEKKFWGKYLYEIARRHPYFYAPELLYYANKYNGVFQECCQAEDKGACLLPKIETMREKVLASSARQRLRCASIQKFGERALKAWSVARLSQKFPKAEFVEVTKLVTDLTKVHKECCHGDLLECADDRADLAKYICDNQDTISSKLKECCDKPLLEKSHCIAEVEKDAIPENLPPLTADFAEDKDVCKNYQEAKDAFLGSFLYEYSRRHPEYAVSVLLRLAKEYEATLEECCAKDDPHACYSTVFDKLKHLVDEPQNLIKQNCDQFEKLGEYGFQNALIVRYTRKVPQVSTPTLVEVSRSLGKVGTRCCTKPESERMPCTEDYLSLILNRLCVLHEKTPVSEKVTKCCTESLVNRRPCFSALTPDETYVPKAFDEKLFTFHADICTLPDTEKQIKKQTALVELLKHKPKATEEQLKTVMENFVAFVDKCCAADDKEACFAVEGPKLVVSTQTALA

Structure (SMILES)	composite z-score [1]	composite Z-score [2]	composite z-score [3]	composite z-score [4]	composite z-score [5]	composite z-score [6]	composite z-score [7]	composite z-score [8]	composite z-score [9]	composite z-score [10]
COc1ccc(COC2OC[C@]3(C)[C@H]4C5=C(CN3C(=O)OC(C)(C)C)[C@H](C)C(CO)C(CO)C5CC[C@@H]24)cc1 (stereo not given in full)	0.73	0.086 (inactive)	0.339	0.191	0.513	0.814	0.846	0.567	-0.888	0.927
C#CCNC(=O)[C@H](Cc1ccccc1)NC(=O)CCC(=O)O	-1.09	1.42 (inactive)	-0.262	-0.161	-0.124	-0.301	0.236	-1.74	-0.471	-1.83
O=C(NCc1ccc(F)cc1)[C@H]1C[C@H]2C(=O)N[C@@H](Cc3ccccc3)C(=O)N2[C@H]1c1ccc(O)cc1	-1.22	0.239 (inactive)	-0.323	-0.159	0.606	1.56	-0.516	-0.109	0.371	0.368
CC(C)(C)OC(=O)CC[C@]12N=C(c3ccc(OCCCO)cc3)O[C@H]1c1ccccc1N(CCS(=O)(=O)c1ccccc1)C2=O	0.0963	1.02 (inactive)	0.21	-0.0241	0.422	2.48	0.53	1.3	0.765	1.14
CN(C)CCCNC(=O)[C@@]1(c2ccc([N+](=O)[O-])cc2)CC(=O)N(C2CCCCC2)[C@@H]1c1ccc(CO)cc1	0.611	-0.14 (inactive)	-0.0795	-0.146	0.395	1.68	-0.0291	0.819	-0.357	0.282
CO[C@H]1O[C@H](CO)[C@@H](OC(=O)Nc2ccc(Br)cc2)[C@H](OC(=O)c2cc3ccccc3[nH]2)[C@H]1OC(=O)c1cc2ccccc2[nH]1	0.93	0.907 (inactive)	-0.04	-0.101	0.386	1.25	0.451	1.33	0.283	1.14
COC(=O)[C@@]1(Cc2ccc(OC)cc2)[C@H]2c3cc(C(=O)N4CCCC4)n(Cc4ccc(OC)c(OC)c4)c3C[C@H]2CN1C(=O)c1ccccc1	1.08	0.983 (inactive)	1.28	0.852	0.592	2.74	0.601	1.3	0.206	1.14
C=C(COC)/C(=C/C[C@H](OC(=O)c1ccncc1)c1ccc(OCCO)cc1)c1cnc2ccccc2c1	0.808	0.914 (inactive)	0.227	-0.0389	0.86	1.46	0.334	1.29	1.26	1.17
COc1ccc([C@H]2OC[C@@H]3CC4(CC=CC4)C(=O)N32)cc1	-0.505	0.544 (inactive)	0.146	-0.0662	0.278	0.383	-0.129	0.964	1.54	-0.572
CS(=O)(=O)CCOC(=O)C1=CC(CCCO)=CC(c2ccc(CN3CCCC3)cc2)N(Cc2cc3c(cc2Br)OCO3)C=C1C(=O)OCCS(C)(=O)=O (stereo not given)	0.649	1.09 (inactive)	0.165	-0.0163	0.804	1.78	1.31	1.31	0.373	1.08
COc1ccc([Si](C)(C)[C@H]2[C@H](CCn3cc([C@H](O)c4ccccc4)nn3)O[C@@]3(C(=O)N(Cc4cccc(N5CCOC5=O)c4)c4ccccc43)[C@@H]2C)cc1	-0.0478	-0.01 (inactive)	-0.0068	-0.301	0.0191	0.178	-0.49	1.07	0.528	0.958
CC(C)C(=C=CC[C@@H](O)c1ccccc1OCCO)CCO	0.0824	-0.519 (inactive)	-0.0311	-0.115	0.374	-0.501	-0.412	0.615	0.0551	0.542
C=CC[C@@]1(C(=O)N(C)C)N=C(c2ccc(OCCCO)cc2)O[C@@H]1c1ccccc1N=[N+]=[N-]	0.757	0.149 (inactive)	0.37	0.209	0.588	3.01	1.2	1.3	-0.344	1.18
O=C1NCC(=O)N2[C@@H]1C[C@@H](C(=O)O)[C@H]2c1cccc(OCCO)c1	-0.175	10.2 (active)	2.12	1.12	0.628	5.25	1.03	1.33	1.6	0.945
COc1ccc(C(=O)O[C@H]2CC[C@]3(C)C4=C(CCC3C2(C)C)[C@]2(C)CC[C@H]([C@H](C)CCCC(C)C)[C@@]2(C)CC4)cc1 (stereo not given in full)	0.12	-0.482 (inactive)	0.236	-0.149	-0.008	0.688	0.064	0.154	0.575	0.447
COC(=O)[C@@]1(Cc2ccccc2)[C@H]2c3cc(C(=O)N4CCCC4)n(Cc4nc5ccccc5[nH]4)c3C[C@H]2CN1C(=O)c1ccccc1	1.03	0.579 (inactive)	0.537	0.404	0.653	3.34	0.988	1.3	-0.72	0.912
O=C(NCC(F)(F)F)[C@@H]1c2ccccc2C(=O)N(C2CCCCC2)[C@H]1c1ccc(CO)cc1	0.558	0.35 (inactive)	-0.0313	-0.0942	0.667	-0.0286	-0.797	0.314	-0.615	1.11

Structure (SMILES)	composite z-score [1]	composite Z-score [2]	composite z-score [3]	composite z-score [4]	composite z-score [5]	composite z-score [6]	composite z-score [7]	composite z-score [8]	composite z-score [9]	composite z-score [10]
COCCOC(=O)N1C(=O)[C@@]2(c3cc(C#CC4=CCCCC4)ccc31)[C@H](C(=O)Nc1nc3ccccc3s1)[C@H]1C(=O)O[C@H](c3ccccc3)[C@H](c3ccccc3)N1[C@@H]2c1ccccc1OCCO	0.657	-0.478 (inactive)	0.757	0.248	0.188	1.1	-0.123	1.13	0.367	1.14
CN1C(=O)C2C=CC(C(O)c3ccc(I)cc3)N(N3CCCCC3)C2C1=O (stereo not given)	0.999	0.891 (inactive)	0.748	0.0196	0.608	2.85	0.879	1.32	-0.119	1.15
COCCOC(=O)N1C(=O)[C@@]2(c3cc(C#CCCO)ccc31)[C@H](C(=O)Nc1nc3ccccc3s1)[C@H]1C(=O)O[C@H](c3ccccc3)[C@H](c3ccccc3)N1[C@@H]2c1ccc(OCCO)cc1	0.72	-1.03 (inactive)	0.286	-0.0028	0.295	0.793	0.225	1.28	0.387	1.07
C=C(COC)/C(=C/C[C@@H](OC(C)=O)c1ccc(OCCO)cc1)c1cc(C(=O)OC)ccc1OC	0.616	-0.064 (inactive)	0.0873	-0.118	0.591	0.669	-0.413	1.27	0.784	0.699
NCCCCCNC(=O)[C@@H]1C[C@@H]2C(=O)NCC(=O)N2[C@@H]1c1ccc(O)cc1	0.802	0.126 (inactive)	-0.0889	-0.108	0.558	0.899	0.249	1.31	0.831	1.06
COc1ccc(C(=O)Nc2ccc(CN3C(=O)[C@@]4(O[C@@H](CCn5cc([C@H](O)c6ccccc6)nn5)[C@H]([Si](C)(C)c5ccc(OC)cc5)[C@H]4C)c4ccccc43)cc2)cc1	0.0961	0.611 (inactive)	-0.0377	-0.124	0.563	1.39	0.0085	0.876	-0.238	0.399
COC(=O)[C@@]1(Cc2ccccc2)[C@H]2c3cc(C(=O)N4CCCC4)n(Cc4cccc5ccccc45)c3C[C@H]2CN1C(=O)c1ccccc1	0.942	0.304 (inactive)	1.44	0.707	0.741	1.54	0.539	0.621	-0.975	0.308
COCCOC(=O)N1C(=O)[C@@]2(c3cc(C#CCCO)ccc31)[C@H](C(=O)N1CCN(c3ncccn3)CC1)[C@H]1C(=O)O[C@H](c3ccccc3)[C@H](c3ccccc3)N1[C@@H]2c1ccccc1OCCO	0.922	-0.07 (inactive)	0.195	-0.134	0.582	1.76	0.186	1.31	0.207	1.14
O=C(NCc1ccccc1)[C@@H]1c2ccccc2C(=O)N(CC23CC4CC(CC(C4)C2)C3)[C@H]1c1ccc(CO)cc1	0.438	1.23 (inactive)	-0.274	-0.265	0.467	0.813	1.17	1.28	0.452	1.1
O=C1[C@H]2C=C(Br)[C@H](C[C@@H]2c2ccccc2)[C@@]12CO2	-0.6	1.22 (inactive)	0.11	-0.0817	0.183	-0.0697	-0.187	0.383	0.945	-0.0479
COCCOC(=O)N1C(=O)[C@@]2(c3cc(C#Cc4ccc(OC)cc4)ccc31)[C@H](c1ccccc1OCCO)N1[C@H](c3ccccc3)[C@H](c3ccccc3)OC(=O)[C@H]1[C@@H]2C(=O)N1CCN(c2ncccn2)CC1	0.322	0.179 (inactive)	-0.0288	-0.131	0.336	0.572	0.141	0.866	0.0135	0.923
C=CCC(OC(C)=O)[C@@H]1[C@@H](N(Cc2ccc(-c3ccccc3)cc2)C(=O)Cc2ccc(F)cc2)c2cc(OCCCO)ccc2N1C(=O)c1ccc(-c2ccccc2)cc1 (stereo not given in full)	0.127	-0.405 (inactive)	0.0905	-0.141	-0.249	-0.338	0.0362	0.0072	0.528	-0.136
CCCCCC1=C2CNC(CCC)(C(=O)OC)C=C2C(C)C1=O (stereo not given)	0.912	0.956 (inactive)	0.227	0.153	0.698	1.61	0.448	0.273	-0.723	0.236
O=C1NC(=O)C2C1C=CC(C(O)c1ccccc1)N2Nc1ccc(Cl)cc1Cl (stereo not given)	0.885	-0.199 (inactive)	0.405	-0.0974	0.574	3.18	1.23	1.33	-0.238	1.1
CN(C)CCCC[C@@H]1NC(=O)[C@H]2C[C@@H](C(=O)NCCCCCNC(=O)CS)[C@@H](c3cccc(OCCO)c3)N2C1=O	0.816	-0.114 (inactive)	-0.239	-0.175	0.661	1.67	0.0827	1.03	0.651	0.612
COC(=O)[C@@]1(Cc2ccc(F)cc2)[C@H]2c3cc(C(=O)N4CCCC4)n(Cc4ccc(C)o4)c3C[C@H]2CN1C(=O)c1ccccc1	0.469	0.157 (inactive)	0.28	0.354	0.546	1.95	0.137	-0.459	-0.549	0.851
